The values below come from the OligoGym collection.
Also: reference of the scale not given here.

The target in one experiment is CYTH1. Description: pooled miR-30 sensor sort-seq; sequence = guide strand. As to conditions: shRNA.
In turn, TCGTTCTCTATTAAGAACTGGA registered a sensor-assay potency score (higher = more potent) of -0.271.

As to TTGCACTGACAATATCGCTGGG, the sensor-assay potency score (higher = more potent) amounted to 0.116.

Sequence TACTTCTGCTATCTCATCCTTC returned a sensor-assay potency score (higher = more potent) of 0.117.

TAACTTGGTCTTTATTGTCGGG yielded a sensor-assay potency score (higher = more potent) of -0.54.

TTGGTCTTTATTGTCGGGGATA: the sensor-assay potency score (higher = more potent) was -1.5.

The sequence TTGTCAGTCAGAATGAACCAGC returned a sensor-assay potency score (higher = more potent) of -0.752.

Another experiment concerns the target CYTH4. Described as above. As to conditions: shRNA.
For TGATCCTCTGTAACTCTTCCGT, the sensor-assay potency score (higher = more potent) is -0.462.

As for TTGAGGTTGGCGAACTCGTGGC, the sensor-assay potency score (higher = more potent) was -0.377.

TTGGATATAGCACCCATCCTGC came in with a sensor-assay potency score (higher = more potent) of -0.488.

As for TGTAACTCTTCCGTCTCCCCGC, the sensor-assay potency score (higher = more potent) is -0.31.

TTTCGGTGCCACTTGATCCTCT had a sensor-assay potency score (higher = more potent) of -0.308.

As to AAGGACAACACGTAGCAGGTGT, the sensor-assay potency score (higher = more potent) came out at 0.877.

Sequence TTGAGCAGCCAACCCTCCCGGT registered a sensor-assay potency score (higher = more potent) of -1.04.

TTGTCGGTCAGGATGAACCAGC yielded a sensor-assay potency score (higher = more potent) of -0.768.

On to TAGCAGGTGTCTGTGGACTGGA, for which the sensor-assay potency score (higher = more potent) was -0.452.

TTCATGGACACAAAGCGCTCGA gave a sensor-assay potency score (higher = more potent) of -0.11.

TCCATGTTGAACTTCTTGCGCC came in with a sensor-assay potency score (higher = more potent) of -1.08.

The next experiment concerns the target CYorf15A. The description is as above. To be noted: shRNA.
The sequence TTGGAGTTGATTATTAACTAAA returned a sensor-assay potency score (higher = more potent) of -1.56.

TATCTTTTCCATTATTTGCTTT: the sensor-assay potency score (higher = more potent) was -0.915.

As to TACAACATGGAGTTGCTGCTTT, the sensor-assay potency score (higher = more potent) came out at 0.408.

ATTTACAACATGGAGTTGCTGC displayed a sensor-assay potency score (higher = more potent) of -0.262.

TAAAGCTTGCTGACCAGACGGA yielded a sensor-assay potency score (higher = more potent) of 0.11.

Regarding TCTGCTTTCTCTCTTAACCCAC, the sensor-assay potency score (higher = more potent) is -0.243.

Sequence TTGTGCATTTACAACATGGAGT had a sensor-assay potency score (higher = more potent) of -0.696.

The sequence TTATTTGCTTTACAAAGTCTAG yielded a sensor-assay potency score (higher = more potent) of -0.983.

For the sequence AAGACTTTTTCTTTGTTCCTGT, the sensor-assay potency score (higher = more potent) was 0.524.

In the case of TTCTTTGTTATAAAGTCACGGC, the sensor-assay potency score (higher = more potent) was -0.192.

With TTGCTTTACAAAGTCTAGTAGG, the sensor-assay potency score (higher = more potent) is -0.465.

Consider TTGCATTGTAAAGCTTGCTGAC, for which the sensor-assay potency score (higher = more potent) was -0.311.

The target of a further experiment is DAGLA. The experiment is described as above. As to conditions: shRNA.
Turning to TATAGTTAGGTCGCTGGGGTGG, the sensor-assay potency score (higher = more potent) is -0.742.

TAGTTCTCCAGCACCTTGTTGA gave a sensor-assay potency score (higher = more potent) of -0.467.

TTTCTTCTTGTCATGGTCCACC: the sensor-assay potency score (higher = more potent) was -0.657.

Take TTTCATCTGAGAGTCTGTCTTG: the sensor-assay potency score (higher = more potent) was 0.187.

As to TATACAATATACAGAAACCTTT, the sensor-assay potency score (higher = more potent) was -0.353.

Sequence TTTTACAGCAATATTAGTTTGG displayed a sensor-assay potency score (higher = more potent) of 0.015.

TTGTTTTCTAAACTCTAAGAGC gave a sensor-assay potency score (higher = more potent) of -0.925.

Sequence TTGGCAGTGAGGTCGTTGCAGG returned a sensor-assay potency score (higher = more potent) of -1.13.

TAGAGGTCTTGGAAGGAGCTGC displayed a sensor-assay potency score (higher = more potent) of 0.223.

As for TAGAAGTCCGGATCTTGTCAGC, the sensor-assay potency score (higher = more potent) was -0.641.

The sequence TTTTCTAAACTCTAAGAGCCAC showed a sensor-assay potency score (higher = more potent) of -0.539.
